Measured values taken from the supplement of paper PMC7411054.
Counter-ions that a name gives are not always drawn.

Experiments:
Assay in all cases: phenotypically active (imaging signature differs from DMSO and reproducible) at any of 0.3-9 uM (binary (1 = active, 0 = inactive)); higher = active
Details in all cases: treatment time: 24 h
[1] = test system: A549-ACTB-RAB5A
Summary of the method: (§1)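 Each of fifteen gene-edited A549, HepG2 and WPMY1 reporter lines, marked with BFP for segmentation and GFP and RFP/FusionRed, was treated in four wells at 0.3, 1, 3 or 9 µM for 24 h prior to live imaging. Normalisation of per-well live-cell features used solvent control wells. Deviation needed ≥3 of 4 wells beyond the 95th percentile of control Euclidean distances, and reproducibility needed a median replicate Pearson correlation above the 95th percentile of non-replicates. Both were required for phenotypic activity.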

[2] = test system: A549-CANX-COX4
Summary of the method: as §1

[3] = test system: A549-GM130-SQSTM1
Summary of the method: as §1

[4] = test system: A549-TP53BP1-CLTA
Summary of the method: as §1

[5] = test system: A549-TUBA1B-RELA
Summary of the method: as §1

[6] = test system: HepG2-ACTB-RAB5A
Summary of the method: as §1

[7] = test system: HepG2-CANX-COX4
Summary of the method: as §1

[8] = test system: HepG2-GM130-SQSTM1
Summary of the method: as §1

[9] = test system: HepG2-TP53BP1-CLTA
Summary of the method: as §1

[10] = test system: HepG2-TUBA1B-RELA
Summary of the method: as §1

[11] = test system: WPMY1-ACTB-RAB5A
Summary of the method: as §1

[12] = test system: WPMY1-CANX-COX4
Summary of the method: as §1

[13] = test system: WPMY1-GM130-SQSTM1
Summary of the method: as §1

[14] = test system: WPMY1-TP53BP1-CLTA
Summary of the method: as §1

[15] = test system: WPMY1-TUBA1B-RELA
Summary of the method: as §1

Measured: phenotypically active

C#C[C@]1(O)CC[C@H]2[C@@H]3CCC4=CCCC[C@@H]4[C@H]3C(=C)C[C@@]21CC [desogestrel]
inactive: [1] 0 | [2] 0 | [3] 0 | [4] 0 | [5] 0 | [6] 0 | [7] 0 | [8] 0 | [9] 0 | [10] 0 | [11] 0 | [12] 0 | [13] 0 | [14] 0 | [15] 0

CC(C)[N+](C)(CCOC(=O)C1c2ccccc2Oc2ccccc21)C(C)C [propantheline]
inactive: [1] 0 | [2] 0 | [3] 0 | [4] 0 | [5] 0 | [6] 0 | [7] 0 | [8] 0 | [9] 0 | [10] 0 | [11] 0 | [12] 0 | [13] 0 | [14] 0 | [15] 0

O=C(O)c1cc(=O)c(O)c(C(=O)O)o1 [Meconic acid]
inactive: [1] 0 | [2] 0 | [3] 0 | [4] 0 | [5] 0 | [6] 0 | [7] 0 | [8] 0 | [9] 0 | [10] 0 | [11] 0 | [12] 0 | [13] 0 | [14] 0 | [15] 0

COc1ccc2c3c([nH]c2c1)[C@H]1C[C@H]2[C@H](C[C@@H](O)[C@H](OC)[C@H]2C(=O)O)CN1CC3 [Reserpinic acid hydrochloride]
inactive: [1] 0 | [2] 0 | [3] 0 | [4] 0 | [5] 0 | [6] 0 | [7] 0 | [8] 0 | [9] 0 | [10] 0 | [11] 0 | [12] 0 | [13] 0 | [14] 0 | [15] 0

CN(C)CCOC(=O)C(c1ccccc1)C1(O)CCCC1 (stereo not given) [cyclopentolate]
inactive: [1] 0 | [2] 0 | [3] 0 | [4] 0 | [5] 0 | [6] 0 | [7] 0 | [8] 0 | [9] 0 | [10] 0 | [11] 0 | [12] 0 | [13] 0 | [14] 0 | [15] 0

O=c1[nH]cnc2[nH]ncc12 [Allopurinol]
inactive: [1] 0 | [2] 0 | [3] 0 | [4] 0 | [5] 0 | [6] 0 | [7] 0 | [8] 0 | [9] 0 | [10] 0 | [11] 0 | [12] 0 | [13] 0 | [14] 0 | [15] 0

CN1C(=O)OC(C)(C)C1=O [trimethadione]
inactive: [1] 0 | [2] 0 | [3] 0 | [4] 0 | [5] 0 | [6] 0 | [7] 0 | [8] 0 | [9] 0 | [10] 0 | [11] 0 | [12] 0 | [13] 0 | [14] 0 | [15] 0

CC(=O)Nc1nnc(S(N)(=O)=O)s1 [acetazolamide]
inactive: [1] 0 | [2] 0 | [3] 0 | [4] 0 | [5] 0 | [6] 0 | [7] 0 | [8] 0 | [9] 0 | [10] 0 | [11] 0 | [12] 0 | [13] 0 | [14] 0 | [15] 0

NC12CC3CC(CC(C3)C1)C2 [amantadine]
inactive: [1] 0 | [2] 0 | [3] 0 | [4] 0 | [5] 0 | [6] 0 | [7] 0 | [8] 0 | [9] 0 | [10] 0 | [11] 0 | [12] 0 | [13] 0 | [14] 0 | [15] 0

CNS(=O)(=O)CCc1ccc2[nH]cc(C3CCN(C)CC3)c2c1 [naratriptan]
inactive: [1] 0 | [2] 0 | [3] 0 | [4] 0 | [5] 0 | [6] 0 | [7] 0 | [8] 0 | [9] 0 | [10] 0 | [11] 0 | [12] 0 | [13] 0 | [14] 0 | [15] 0

Cc1cc(C)nc(SCC(=O)Nc2ncc(Cc3cccc4ccccc34)s2)n1
inactive: [1] 0 | [2] 0 | [3] 0 | [4] 0 | [5] 0 | [6] 0 | [7] 0 | [8] 0 | [9] 0 | [10] 0 | [11] 0 | [12] 0 | [13] 0 | [14] 0 | [15] 0
